# Epigenetic mod: derepresses silenced GFP locus in mouse C127i cells. mouse C127i GFP locus derepression, cytometry, 30 h. Potency, µM (top dose mostly 46.1 µM), for inactives: at the top dose GFP derepression (activation). actives 0.09% (n = 68,000). AID 597; further: % of control where 0% means no effect
#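 Murine C127i mammary cells carrying a silenced, stably integrated CMV-driven GFP reporter were treated with compound for 30 hours at 37 C. After PBS washes, GFP-positive cells were counted by laser-scanning microplate cytometry.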
# TSHR agonist: TSH receptor (human) agonism; HEK293-CNG-TSHR cells (CNG channel as cAMP sensor), membrane potential dye, cAMP; P16473; AID 926; actives 0.48% (n = 73,000); Potency, µM (doses to about 57.1 µM), without a hit: top-dose activation, usual class: activators; active means well fitted activation curve with a large enough effect in the main read-out, with a control signal flat, not every such curve was filed as active; inconclusive means small, poorly fitted or top-dose-only effect, or a change in a side signal; inactive means no such curve, though single readings can be large or run the other way; % of control where 0% means no effect;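 further: the control signal comes from parental cells without the receptor; potency means the concentration at half of the fitted maximal effect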
# Target sequence (P16473 whole entry, looked up): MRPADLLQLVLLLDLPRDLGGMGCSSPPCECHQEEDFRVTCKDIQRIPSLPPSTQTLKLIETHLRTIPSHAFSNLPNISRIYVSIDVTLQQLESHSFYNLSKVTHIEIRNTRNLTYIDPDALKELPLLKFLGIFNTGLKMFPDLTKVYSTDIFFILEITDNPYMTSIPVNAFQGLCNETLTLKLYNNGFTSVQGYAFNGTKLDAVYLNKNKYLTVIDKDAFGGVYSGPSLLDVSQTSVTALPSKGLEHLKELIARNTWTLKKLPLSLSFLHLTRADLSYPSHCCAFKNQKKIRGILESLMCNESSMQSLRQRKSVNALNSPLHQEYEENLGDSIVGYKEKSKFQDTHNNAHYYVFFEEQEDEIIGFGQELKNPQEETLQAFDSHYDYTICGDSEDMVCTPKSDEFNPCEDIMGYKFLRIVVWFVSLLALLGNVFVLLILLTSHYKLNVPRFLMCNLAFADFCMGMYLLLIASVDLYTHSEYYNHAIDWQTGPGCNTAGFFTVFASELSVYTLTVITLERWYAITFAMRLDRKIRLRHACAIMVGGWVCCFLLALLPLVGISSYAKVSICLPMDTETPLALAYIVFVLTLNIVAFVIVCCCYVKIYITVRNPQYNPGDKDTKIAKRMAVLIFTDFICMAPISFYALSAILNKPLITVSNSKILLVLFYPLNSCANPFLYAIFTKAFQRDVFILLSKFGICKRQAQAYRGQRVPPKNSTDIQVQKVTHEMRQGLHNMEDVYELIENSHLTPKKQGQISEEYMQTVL
#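 cAMP rise detected as CNG-channel membrane depolarization by fluorescent dye (emission 590 nm), 30 min after compound, following 60 min dye loading containing 100 uM RO 20-1724 at room temperature. Cells: TSHR/CNG HEK 293, with parental CNG HEK 293 as control.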
# HBB splice mod: modulators of hemoglobin beta chain splicing; HBB splicing reporter cell assay, activation; EGFP reporter with mutant IVS2-654 intron; response scale: normalised to 500 nM splice-correcting PNA; Potency, µM (top dose mostly 46.1 µM), for inactives: top-dose activation, hits mostly activators; actives 0.06% (n = 65,000); further: potency means the concentration at half of the fitted maximal effect; 0% is about no effect
#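 HeLa cells stably expressing EGFP interrupted by mutant beta-globin intron 2 (IVS2-654), 500/well in 2% FCS. Treated with compound for 2 days at 37C. Splicing correction scored as total well GFP intensity (488 nm excitation, 500-520 nm emission); 500 nM antisense PNA served as control.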
# Ub-GFP proteasome: proteasome inhibitors stabilizing ubiquitin-GFP reporter; Ubiquitin-GFP reporter cells, proteasome inhibition, GFP fluorescence; response scale: untreated = 0%, 10 µM MG-132 = 100%; Potency, µM (titrated, usually from 45.9 µM), without a hit: at the highest dose activation (GFP accumulation), hits mostly activators; 67,000 tested, under 10 active; active means well fitted activation curve with a large enough effect, not every such curve was filed as active; inconclusive means small, poorly fitted or top-dose-only effect, or another doubt; inactive means no such curve, though single readings can be large or run the other way; further: potency means the concentration at half of the fitted maximal effect
#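 Proteasome blockade was scored as a rise in GFP-expressing U2OS cells carrying a ubiquitin(G76V)-GFP construct, imaged after 4 hr compound treatment at 37 °C across a 46 uM–2.9 nM series.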
# HEK293 cAMP ctrl: parental HEK293 cAMP activation (counter-screen). parental HEK293 CNG cAMP sensor, membrane potential fluorescence. Potency, µM (doses to about 57.1 µM), for the others: at the highest dose activation, actives largely listed as activators. actives 2.5% (n = 73,000); further: potency means the concentration at half of the fitted maximal effect; % of control where 0% means no effect; nearly all actives have a fitted effect of over 55% in size
#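 Parental HEK 293 cells stably expressing a modified CNG channel (no TSHR) report cAMP rise as membrane depolarization. Membrane potential dye with 100 uM RO 20-1724 was loaded for 60 min at room temperature, then compound added for 30 min; fluorescence read at 590 nm.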
# * hit, by the source's call; ? = inconclusive; · = not tested or not shown; [ ] = remark or other dose. Shown are actives, neighbours in structure and some others; about 3% of the full set was active somewhere. Unless noted, the call rests on the fitted dose curve; in most records, active means well fitted curve in the direction sought with a large enough effect; inconclusive means small, poorly fitted or top-dose-only effect, or another doubt; inactive means no such curve, though single readings can be large; an effect the other way counts as inactive or inconclusive.
SMILES,Epigenetic mod,TSHR agonist,HBB splice mod,Ub-GFP proteasome,HEK293 cAMP ctrl
COC1=CC(=O)C[C@@H](C)[C@@]12Oc1c(Cl)c(OC)cc(OC)c1C2=O,0%[9.22 µM],·,·,-6%,1%
CCOC(=O)c1c(NC(=O)CN2CCCCC2)sc2c1CCN(C(=O)OCC)C2,·,?,·,·,7.9µM*
CCc1ccc2[nH]c(=O)c(CN(Cc3ccccc3OC)Cc3nnnn3Cc3ccco3)cc2c1,-2%,?,11%,0%,?
Fc1ccc(CSc2nnc(-c3cnccn3)n2Cc2ccco2)cc1,0%,13%,-2%,2%,10%
CON(C)C(=O)c1nnc2c(n1)[nH]c1ccccc12,·,1%[11.4 µM],0%[9.22 µM],·,6%[11.4 µM]
c1ccc2sc(N3CCN(Cc4nnnn4CC4CCCO4)CC3)nc2c1 (stereo not given),3%,?,0%[57.5 µM],-3%,25µM*
Cn1cc(/C(Cc2ccccc2)=N\O)c2ccccc21,-3%,20µM*,0%,4%,29%
O=C(N/N=C1/C[C@@H](O)[C@@H](O)[C@@H]2[C@@H]3C(=O)N(C[C@@H]4CCCO4)C(=O)[C@H]3CC[C@H]12)OCc1ccccc1,·,-3%[11.4 µM],2%[9.22 µM],·,3%[11.4 µM]
CN(Cc1ccco1)c1nc(-c2cccnc2)nc2ccccc12,-4%[9.22 µM],?,0%,-5%,25µM*
O=C1c2ccccc2N2C(=O)c3ccccc3C2N1Cc1ccco1 (stereo not given),-2%,?,-3%,16%,25µM*
O=C(CN(Cc1ccco1)C(=O)CNS(=O)(=O)c1ccc(F)cc1)NCCc1ccccc1,1%,-1%,·,-4%,8%
CN(C)c1ncc2ncc(=O)n(CCc3ccccc3)c2n1,-3%[9.22 µM],?,0%,-1%,13µM*
C=CCNc1nc2c(c(=O)n(C)c(=O)n2C)n1Cc1ccc(F)cc1,·,?,0%,14%,25µM*
O=[N+]([O-])c1ccc(NCCO)c(OCCO)c1,·,?,1%,·,?
CC(C)C[C@@H](CC(=O)N[C@@H](CCCN)CC(=O)N[C@@H]1CCCC[C@H]1C(=O)N[C@H](CC(=O)N[C@@H](CCC(=O)O)CC(=O)O)Cc1ccccc1)NC(=O)[C@@H]1CCCC[C@H]1N,·,?,4%,·,?
COc1ccc(CCNc2oc(COc3ccccc3F)nc2C#N)cc1,0%,?,0%,10%,20µM*
CCc1cc2c(nc1CC)CCN(CC/C(C)=N/OC[C@@H](O)[C@@H]1O[C@@H]3OC(C)(C)O[C@@H]3[C@H]1O)C2,·,2%[11.4 µM],3%[9.22 µM],·,-2%[11.4 µM]
CCC/C=C/C1C(=O)C2OC2C2(OCC(CC)(CC)CO2)C1CO (stereo not given),·,3%[11.4 µM],1%[9.22 µM],·,-3%[11.4 µM]
c1ccc(COn2nnc3ccccc32)c(COn2nnc3ccccc32)c1,-3%,?,1%,-3%,25µM*
CC1CCCCN1c1nc(-c2ccncc2)nc2ccccc12 (stereo not given),3%,?,2%[1.84 µM],2%,25µM*
O=C1c2ccccc2C(=O)N1CCCCN(C(=O)c1ccco1)c1ccc(Cl)cc1,-2%,?,-1%,16%,25µM*
COC(=O)[C@@]1(Cc2ccccc2)[C@H]2c3cc(C(=O)N4CCCC4)n(Cc4ccc(C(F)(F)F)nc4)c3C[C@H]2CN1C(=O)c1ccccc1,·,?,0%,·,1.6µM*
COc1ccc(CNc2cc(-c3ccccc3C)ncn2)c(OC)c1,-3%[9.22 µM],?,1%,-8%,16µM*
c1ccc(-n2cccc2CNC2CCCCC2)cc1,-1%,?,-2%,-8%,25µM*
CCNc1ncc2ncc(=O)n(Cc3ccc(F)cc3)c2n1,?,?,0%,-9%,?
NC[C@H](O)C1CCCCCCC1,-1%,4%,-1%,3%,-1%
N#CCCn1c(=O)c(CCc2ccccc2)nc2cnc(Oc3ccccc3)nc21,5%[9.22 µM],?,0%,1%,?
CC(C)CC(OC(=O)c1cccs1)C(=O)NCC1CCCO1 (stereo not given),-1%,-2%,0%,-3%,-15%
COC(=O)c1c(C(=O)OC)c2cc(C)ccn2c1Cl,4%,?,·,-4%,20µM*

# Source: PubChem BioAssay (National Center for Advancing Translational Sciences (NCATS))
